From PubChem BioAssay AID624405 (Broad Institute, 2012)
In all, about 1,900 compounds went through this assay and about 250 (13%) were called active. Inconclusive results (about 4%) are left out. The list is a sample of the results. Results with a measured potency or affinity are listed apart. Unmarked numbers belong to inactive results.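 Rule for the calls: active = fitted curve reaches 40% rescue activity at or below the top valid dose, in every test run; inconclusive = test runs disagree, some active and some inactive; inactive = every run misses the threshold or moves the wrong way.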

Experiment: rescue of simvastatin-induced ATP loss – cell-based, C2C12 myotubes, ATP luminescence, cherry pick, dose response (AID 624405);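 note: myotubes are challenged with simvastatin at 10 µM to lower ATP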
Conditions: 48 h, scaled: DMSO wells 0, geranylgeraniol wells 100; series mostly up to 19.5 µM; rescue activity (ATP increase): at the top concentration

| Structure (SMILES) | rescue activity (ATP increase) |
| --- | --- |
| Cc1cc2c(cc1C)/C(=C\C(N)=O)NC(C)(C)C2 | -8.58% |
| COc1cc(C(N)=O)ccc1OCc1ccccc1 | 8.22% |
| CCN(CC)C(=O)CSc1nnc([C@H](CCSC)NC(=O)OC(C)(C)C)o1 | -9.94% |
| O=C(NCc1ccccc1)Oc1cccc(Cl)c1 | 26.1% |
| Cc1cc(NC(=O)c2ccc(Cl)c(S(=O)(=O)N3CCOCC3)c2)no1 | -10.7% |
| C[C@H]1CN([C@@H](C)CO)C(=O)c2cc(NS(=O)(=O)c3ccc(F)cc3)ccc2O[C@H]1CN(C)Cc1ccc(-c2ccccc2)cc1 | 5.05% |
| CN1C[C@@H]2[C@H](c3ccccc31)[C@@H](CO)N2Cc1ccccc1 | 21.2% [at 21 µM] |
| C[C@@H]1CN([C@@H](C)CO)C(=O)c2cc(NC(=O)c3ccccc3)ccc2O[C@@H](C)CCCCO[C@H]1CN(C)C(=O)CCCN(C)C | 4.85% |
| C[C@H]1CCCCO[C@H](CN(C)C(=O)Nc2cccc3ccccc23)[C@@H](C)CN([C@@H](C)CO)C(=O)c2cc(NS(=O)(=O)c3ccc(Cl)cc3)ccc2O1 | -11.2% |
| C[C@@H]1CN([C@H](C)CO)C(=O)c2cc(NC(=O)Nc3ccc(F)cc3)ccc2O[C@@H](C)CCCCO[C@H]1CN(C)S(=O)(=O)c1cccs1 | 7.63% |
| O=C(CN1CCN(c2ccccn2)CC1)NCCc1ccccc1 | 4.85% |
| CS(=O)(=O)N(CC(=O)NCc1ccccc1)C1CCCCC1 | 0.866% |
| CSc1cc(-c2ccc(Cl)cc2)c(C(=O)NC(C)C)s1 | 4.58% |
| Cc1noc(C)c1NC(=O)Nc1cccc2c1O[C@H](CN(C)Cc1ccc(-c3ccccc3)cc1)[C@@H](C)CN([C@@H](C)CO)C2=O | -5.23% |
| COc1ccc(NC(=O)Nc2cccc3c2O[C@@H](CN(C)Cc2ccc(Oc4ccccc4)cc2)[C@@H](C)CN([C@@H](C)CO)C3=O)cc1 | -0.035% |
| COc1ccc(NC(=O)Nc2cccc3c2O[C@@H](CN(C)Cc2ccc(Oc4ccccc4)cc2)[C@@H](C)CN([C@H](C)CO)C3=O)cc1 | -21% [at 21 µM] |
| Cc1noc(C)c1NC(=O)Nc1cccc2c1O[C@@H](CN(C)Cc1ccc(-c3ccccc3)cc1)[C@H](C)CN([C@@H](C)CO)C2=O | 8.68% |
| C[C@@H]1CN([C@@H](C)CO)C(=O)c2cc(C#CC3CCCCC3)cnc2O[C@@H]1CN(C)C(=O)C1CCCCC1 | -4.43% |
| CSc1nncn1/N=C/c1ccc2c(c1)OCO2 | -1.45% |
| COc1cccc(-c2cnc3c(c2)C(=O)N([C@H](C)CO)C[C@H](C)[C@H](CN(C)C(=O)Nc2cccc4ccccc24)O3)c1 | 9.55% |
| COc1cc(C(=O)Oc2cccc(C)c2)cc(OC)c1OC | -10.8% |
| O=C(c1cccs1)N1CCN(C2CCN(Cc3ccccc3)CC2)CC1 | -9.46% |
| COc1ccc(CN2CCN(C(=O)c3cccs3)CC2)cc1Br | 28.6% |
| COc1cc(S(=O)(=O)N2CCN(C(=O)c3ccccc3F)CC2)c(OC)cc1NC(C)=O | 0.236% |
| Cc1ccc(S(=O)(=O)N2CCCSCC2)cc1 | 10.4% |
| Cc1noc(N)c1C(=O)Nc1ccc(F)c(Cl)c1 | 1.69% |
| Cc1nnc(Sc2nc3c(c(=O)n(C)c(=O)n3C)n2Cc2ccccc2Cl)s1 | -13.5% |

| Structure (SMILES) | rescue activity (ATP increase) |
| --- | --- |
| O=C1CCCC2=C1C(c1cccs1)Nc1ccc3ncccc3c12 (stereo not drawn) | 24.9% |
| CCCSc1nnc(CN2CCOCC2)n1C | -4.41% |
| CCCNC(=O)C(=O)c1cccn1-c1ccsc1C(=O)OC | -13.7% |
| CCOC(=O)c1ccc(NC(=O)N2CCCCC2)cc1 | -33.5% |
| C[C@H](CO)N1C[C@H](C)[C@H](CN(C)C(=O)Nc2ccc3c(c2)OCO3)OCCCC[C@H](C)Oc2ccc(NS(=O)(=O)c3ccc(F)cc3)cc2C1=O | 36.7% |
| Cc1ccc(CN2CCC(C(=O)NCCC(C)C)CC2)o1 | -12.4% |
| Cc1ccc(S(=O)(=O)N(C)C[C@H]2Oc3c(NC(=O)Nc4ccccc4)cccc3C(=O)N([C@H](C)CO)C[C@@H]2C)cc1 | -0.949% |
| COc1ccc(S(=O)(=O)Nc2cccc3c2O[C@@H](CN(C)C(=O)Nc2ccc(F)cc2)[C@@H](C)CN([C@H](C)CO)C3=O)cc1 | 13.7% |
| COc1ccc(S(=O)(=O)Nc2cccc3c2O[C@H](CN(C)C(=O)Nc2ccc(F)cc2)[C@@H](C)CN([C@H](C)CO)C3=O)cc1 | 28.7% |
| COc1ccc(S(=O)(=O)Nc2cccc3c2O[C@@H](CN(C)C(=O)Nc2ccc(F)cc2)[C@@H](C)CN([C@@H](C)CO)C3=O)cc1 | 8.52% |
| Cc1ccc(S(=O)(=O)N(C)C[C@H]2Oc3c(NC(=O)Nc4ccccc4)cccc3C(=O)N([C@@H](C)CO)C[C@@H]2C)cc1 | 14.2% |
| Cc1ccc(S(=O)(=O)N(C)C[C@@H]2Oc3c(NC(=O)Nc4ccccc4)cccc3C(=O)N([C@@H](C)CO)C[C@H]2C)cc1 | -16% |
| CN1C(=O)c2cc(NC(=O)c3ccc(F)c(F)c3)ccc2OC[C@H]2O[C@@H](CC(=O)Nc3ccc4c(c3)COC4)CC[C@@H]21 | 26% [at 10 µM] |
| CCSc1nc2sc3c(c2c(=O)n1-c1ccc(OC)cc1)CCN(C)C3 | 40.1% |
| COCCNC(=O)c1nn(-c2cc(OC)cc(OC)c2)c(=O)c2ccccc12 | 0.939% |
| COc1ccc(S(=O)(=O)N(CC(C)C)CC(C)C)c2cccnc12 | 9.83% |
| Cc1cccc(NC(=O)COc2ccc3oc4c(c3c2)CCCC4)n1 | 31.6% |
| CO[C@H]1CC[C@@H]2CCOc3ccc(C#N)cc3C(=O)N(C)C[C@@H](OC)[C@@H](C)C(=O)N(C)C[C@H]1O2 | 40.2% |
| C[C@@H]1CN([C@H](C)CO)C(=O)c2cc(NS(=O)(=O)c3cccs3)ccc2O[C@@H](C)CCCCO[C@@H]1CN(C)Cc1ccc(C(F)(F)F)cc1 | -13.6% |
| O=C(CSc1nnnn1-c1cccc2c1CCCC2)N1CCCCC1 | 5.11% |
| Cc1ccc(NC(=O)c2cccc(OCc3c(C)noc3C)c2)cc1 | -87% |
| COCCNC(=O)Nc1ccc2nc(-c3cccs3)c(-c3cccs3)nc2c1 | -64.5% |
| O=C(CSc1nnc(CNc2ccc(F)cc2)n1Cc1ccccc1)N1CCOCC1 | -5.13% |
| COc1ccc(NC(=O)CSc2nccc(C)n2)cc1 | 8.89% |
| Cc1ccc(NC(=O)CCNS(=O)(=O)c2ccc3[nH]c(=O)oc3c2)cc1F | -26.9% |
| C[C@@H]1CN([C@H](C)CO)C(=O)c2cc(C#CC3CCCCC3)cnc2O[C@H]1CN(C)C(=O)C1CCCCC1 | -2.93% |
